ALOX12 inh: blocks human arachidonate 12S-lipoxygenase; P18054; Potency, µM (top dose mostly 108 µM), for the others: top-dose activity change, negative = inhibition, usual class: inhibitors; hit rate 1.1% among 580,000; purified 12hLO, xylenol orange hydroperoxide absorbance; also: % is scaled to controls: 0 for no effect and ±100 for the full control effect
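Hydroperoxide product was detected by ferrous iron/xylenol orange as the 573 to 405 nm absorbance ratio. Arachidonic acid at 40 uM (final) was turned over for 30 min at room temperature by 150 nM human 12hLO, pH 7.0 Hepes buffer, after 15 min compound preincubation.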
BAZ2B block: BAZ2B (human) inhibition. AlphaScreen BAZ2B-H3K14Ac peptide displacement. Potency, µM (titrated, usually from 114 µM), for inactives: at the top dose activity change, negative = inhibition, actives largely listed as inhibitors. hit rate 4.4% among 360,000. AID 504333; also: % is scaled to controls: 0 for no effect and ±100 for the full control effect; nearly all actives have a fitted effect of over 60% in size
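Protein-peptide AlphaScreen: BAZ2B 50 nM, b-H3K14Ac 50 nM, 1x PBS pH 7.4 + 0.01% Tween-20. Preincubation 30 min RT; cpd 30 min RT (top 110 uM); beads 20 min RT, light-protected.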
Sfp inh: inhibitors of Bacillus subtilis Sfp phosphopantetheinyl transferase | Biochemical Sfp PPTase activity, qHTS | Potency, µM, for the others: largest response in the series, negative = inhibition, hits mostly inhibitors | hit rate 3.5% among 310,000 | AID 1490;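 also: the enzyme is Sfp with the accession as filed and its product quenches rhodamine fluorescence; 0% = enzyme reaction without inhibitor and -100% = no enzyme wells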
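Step 1, compound plus 15 nM Sfp-PPTase, 15 min, room temperature. Step 2, add rhodamine-CoA (5 uM) and BHQ-2-YbbR (12.5 uM). Step 3, read 525/598 nm fluorescence at 0 and 30 min.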
JMJD2A Tudor: inhibitors of human JMJD2A Tudor domain; O75164; AlphaScreen JMJD2A-Tudor / H3K4me3 peptide binding; Potency, µM (doses to about 114 µM), for inactives: at the highest dose activity change, negative = inhibition, usual class: inhibitors; hit rate 4.4% among 390,000; also: % is scaled to controls: 0 for no effect and ±100 for the full control effect; nearly all actives have a fitted effect of over 50% in size
HP1b chromo inh: inhibitors of HP1-beta chromodomain binding to methylated histone tails. P83916. AlphaScreen HP1-beta / biotin-H3K9me3 peptide binding. Potency, µM (titrated, usually from 114 µM), inactives show at the top dose activity change, negative = inhibition, usual class: inhibitors. hit rate 0.56% among 390,000. AID 540317; also: nearly all actives have a fitted effect of over 70% in size
Target sequence (P83916 whole entry, looked up): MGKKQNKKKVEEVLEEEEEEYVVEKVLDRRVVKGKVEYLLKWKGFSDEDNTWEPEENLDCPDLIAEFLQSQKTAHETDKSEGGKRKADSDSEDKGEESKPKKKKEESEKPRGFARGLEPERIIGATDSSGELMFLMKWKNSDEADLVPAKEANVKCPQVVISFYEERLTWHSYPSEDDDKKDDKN
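HP1-beta protein (50 nM final) preincubated 30 min at room temperature with biotinylated H3(1-18)K9me3 peptide (50 nM) in PBS pH 7.4, 0.01% Tween-20, then compound added for 30 min. AlphaScreen streptavidin donor/nickel chelate acceptor beads (10 ug/mL final), 30 min dark, luminescence read.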
G9a block: blocks human histone lysine methyltransferase G9a | Q96KQ7 | G9a H3K9 monomethylation, AlphaScreen, 2 h | Potency, µM (highest dose often 102 µM), for inactives: top-dose activity, negative = inhibition, actives largely listed as inhibitors | hit rate 8.8% among 350,000 | AID 504332; also: % is scaled to controls: 0 for no effect and ±100 for the full control effect; nearly all actives have a fitted effect of over 75% in size
Target sequence (Q96KQ7 913-1193 limits assumed): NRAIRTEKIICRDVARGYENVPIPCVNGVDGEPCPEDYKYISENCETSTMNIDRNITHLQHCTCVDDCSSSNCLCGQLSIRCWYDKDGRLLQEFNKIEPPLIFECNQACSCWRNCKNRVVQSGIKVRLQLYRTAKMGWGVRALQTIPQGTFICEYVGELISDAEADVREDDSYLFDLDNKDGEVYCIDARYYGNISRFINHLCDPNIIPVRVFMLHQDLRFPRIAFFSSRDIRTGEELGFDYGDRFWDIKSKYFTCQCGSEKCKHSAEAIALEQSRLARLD
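Methyltransferase reactions run at room temperature for 2 h (20 nM enzyme, 500 nM biotin-H3K9 peptide, 20 uM SAM) after a 15 min compound preincubation; product detected by AlphaScreen beads and anti-H3K9me1 antibody.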
An asterisk follows results filed as active; u = inconclusive; x = no result given; ! = a repeat was not active; [ ] = remark or other dose. In the library only some 8.7% were active in any assay of this set; here they are far more common. Calls follow the shape of the dose curve; as a rule, active = well fitted curve in the direction sought with a large enough effect; inconclusive = small, poorly fitted or top-dose-only effect, or another doubt; inactive = no such curve, though single readings can be large; an effect the other way counts as inactive or inconclusive. Potency is read from the fitted curve at half-maximal effect.

SMILES | ALOX12 inh | BAZ2B block | Sfp inh | JMJD2A Tudor | HP1b chromo inh | G9a block
O=C(COc1ccc(-c2nnc(Nc3ccccc3)c3ccccc23)cc1)N1CCCCC1 | -14.3% | x | x | x | x | x
Cc1csc(NC(=O)c2ccc3c(c2)OCO3)n1 | -14.2% | -3.1% | 14.9% | -14.5% | 18.0% | 5.5%[59 µM]
CC1CCc2c(sc3ncnc(SCC(=O)Nc4ccc5c(c4)OCCO5)c23)C1 (stereo unspecified) | 24.4% | x | x | x | x | x
Oc1ccc(Cl)cc1CNCC1CCCO1 (stereo unspecified) | -8.9% | 50.1µM* | 5.0% | 3.16µM* | u | -7.2%[2.33 µM]
CCCNc1ncc(CN2CCCC(c3ccc(C(=O)O)cc3)C2)cn1 (stereo unspecified) | 26.4% | x | x | x | x | x
Cn1c(=O)c(N)c2c3c(c(Br)ccc31)C(=O)c1ccccc1-2 | -15.1% | -33.4% | 1.3% | -34.2% | 11.8%[57 µM] | 4.47µM*
CCCCNC(=S)NCCN1CCN(C(=S)NCCCC)CC1 | -1.1% | -36.7% | 15.2% | -12.7% | 32.9% | -0.4%
O=C(c1cccc2ccccc12)N1CCN(Cc2c[nH]c3ccccc23)CC1 | 1µM* | x | x | x | x | x
Cc1ccc(-c2cc(C(=O)O)c3cc(C)cc(C)c3n2)cc1 | -1.0% | x | x | x | x | x
Clc1cc(Cl)c(OCC#CI)cc1Cl | x | x | 79.4µM* | x | x | -5.6%[12.7 µM]
Cc1ccc(C)c(C(=O)NCc2nnc3cc(-c4nc(C5CC5)no4)ccn23)c1 | 0.4% | x | x | x | x | x
O=C(NCCc1ccccc1)c1ccc(-c2ccc(F)cc2)o1 | -22.2% | u | -7.2% | -29.7% | 1.9% | -48.9%
CCOc1ccc2[nH]c(=O)c(C(c3nnnn3C3CCCCC3)N3CCN(C)CC3)cc2c1 (stereo unspecified) | 0.0% | 2.5% | 2.4% | -8.1% | 31.0% | u
CCc1ccc(NC(=O)CSc2nnc(CC)c(CC)n2)cc1 | u | 1.8% | 15.0% | -4.5% | 48.0% | 10.3%[59 µM]
Clc1ccc(N2CCN(c3ncnc4c3oc3ccccc34)CC2)cc1 | -0.9% | 1.1% | 11.3% | -6.6% | 2.1% | -2.5%
COc1ccc2[nH]c(=O)c(CN(Cc3cccnc3)Cc3nnnn3CC3CCCO3)cc2c1 (stereo unspecified) | 5.7% | -10.4% | 79.4µM* | -13.7% | 19.9% | x
Cc1ccc(CNC(=O)CSc2ccc(-c3ccco3)nn2)cc1 | -32.0% | -0.1% | -11.3% | -16.0% | 17.1% | u
CSc1nnc(N2C(=O)C(O)=C(C(=O)c3ccco3)C2c2ccccc2F)s1 (stereo unspecified) | u | -38.6% | -16.6% | 50.1µM* | -24.3% | 10.5%[0.0925 µM]
COc1ccccc1/C=C/C=C1N=C(/C=C/c2ccc(Cl)cc2)OC/1=O | u | u | -8.6% | u | u | u
N#Cc1c(N)n[nH]c1CCCCCNc1ncnc2c1cnn2-c1ccccc1 | 27.5% | x | x | x | x | x
CCc1ccc(S(=O)(=O)N2CCSC2c2ccc(OC)c(Br)c2)cc1 (stereo unspecified) | -23.8% | x | x | x | x | x
O=C(CN(c1cccc(Br)c1)S(=O)(=O)c1ccccc1)N/N=C/c1cc([N+](=O)[O-])ccc1O | 328.6% | x | x | 50.1µM* | -11.8% | x
O=C(Nc1ccc(N2CCOCC2)cc1N1CCOCC1)c1ccco1 | u | 1.9% | 7.6% | 56.2µM* | u | u
CCOC(=O)C1Nc2ccc(C)cc2C2C=CCC12 (stereo unspecified) | 31.6µM* | x | x | 56.2µM* | -16.5% | x
O=C1C=CC(=O)N1CCNc1ncc(C(F)(F)F)cc1Cl | u | -30.2% | 7.08µM* | u | -1.4% | 2.51µM*
SMILES | ALOX12 inh | BAZ2B block | Sfp inh | JMJD2A Tudor | HP1b chromo inh | G9a block
COc1ccccc1N1CCN(C(=O)NC23CC4CC(CC(C4)C2)C3)CC1 | 0.0% | -15.5% | 12.6% | -13.8% | 24.5% | 79.4µM*
COc1ccc(/C=C2\SC(=S)N(CCC(=O)NCCCn3ccnc3)C2=O)cc1 | -17.8% | 25.1µM* | 6.8% | 16.3% | 44.1% | 56.2µM*
Cc1nn(CC(=O)NC(C)(C)C)c(C)c1S(=O)(=O)N1CCCC(C(=O)N2CCCCC2)C1 (stereo unspecified) | -2.1% | x | x | x | x | x
O=c1oc2ccccc2n1CCn1c2ccccc2c2nc3ccccc3nc21 | 44.1% | 0.1% | 15.3% | -18.8% | 50.9% | 20µM*
O=C(Nc1ccccc1)c1ccc(Nc2c([N+](=O)[O-])cc([N+](=O)[O-])c3ccccc23)cc1 | -10.5% | u | 9.7% | -17.0% | 19.8% | 18.7%[59 µM]
CCc1nn2c(=O)cc(COc3cccc(NC(=O)c4ccco4)c3)nc2s1 | -1.2% | u | 10.8% | 25.1µM* | 12.8% | x
CCOCCCNCC(=O)NCC1CCCCC1 | u | 50.1µM* | -22.9% | 20µM* | u | 20µM*
Cc1ccccc1NC(=O)c1cccc2c(=O)c(C)c(-c3ccccc3)oc12 | -4.6% | x | x | x | x | x
COCCNC(=S)N(CCc1c(C)[nH]c2ccc(F)cc12)Cc1ccco1 | 33.0% | 70.8µM* | -6.6% | -35.1% | -4.7% | u
CCOC(=O)c1sc2nc(CSc3ccccc3)nc(N3CCC(C(N)=O)CC3)c2c1C | -23.5% | -37.9% | u | -35.6% | -4.8% | -38.4%
CCOC(=O)c1ccc(N2C(=O)c3n[nH]c(-c4ccco4)c3C2c2ccccc2OC)cc1 (stereo unspecified) | -21.5% | x | x | u | -18.5% | 12.6µM*
CCN(CC)C(=O)Cn1cnc2ccccc2c1=O | -4.2% | 21.8% | 0.2% | -7.4% | 43.8% | 20µM*
CN1c2cccc3cccc(c23)N(C)C1c1cccs1 | u | u | -12.4% | -25.0% | u | 15.8µM*
CC(=O)N1CCC2(CC1)CC(CC(=O)O)CCO2 (stereo unspecified) | -3.0% | x | x | x | x | x
CNC(=O)NC(=O)CN(Cc1ccc2c(c1)OCO2)C1CCCC1 | 26.9% | x | x | x | x | x
Cc1ccc(/C=C/C(=O)N2CCN(S(=O)(=O)c3cccs3)CC2)o1 | u | -36.2% | 14.1µM* | -34.4% | -11.2% | 7.94µM*
O=[N+]([O-])c1ccc(O)c(/C=N/Nc2ccccc2Cl)c1 | u | -26.0% | 8.4% | -7.5%[11.4 µM] | -2.7% | 6.31µM*
COc1ccc(C=Nc2cccc3c(=O)[nH][nH]c(=O)c23)c2ccccc12 | -12.8% | -30.6% | -8.5% | -26.1% | 13.0% | 50.1µM*
O=[N+]([O-])c1cc(S(=O)(=O)Nc2ccccc2)ccc1N1CCN(c2ccc(O)cc2)CC1 | 25.1µM* | 28.2µM* | 56.2µM* | 12.6µM* | -82.9% | 5.01µM*
CCCCN1C[C@@H](CO)[C@H](c2nc(CCOC)no2)C1 | 28.3% | x | x | x | x | x
CCc1noc(C)c1C(=O)N1CCN(S(=O)(=O)c2ccc(Cl)cc2)CC1 | 21.9% | 5.9% | x | -4.7% | 37.4% | 0.3%[59 µM]

Source: PubChem BioAssay (National Center for Advancing Translational Sciences (NCATS))
